# The source made the active and inactive calls. Entries that show only a call come without a potency. Unless noted, calls come from the whole dose curve; as a rule, active = well fitted curve in the direction sought with a large enough effect in the repeat runs; inconclusive = weak or mixed curves; inactive = no such curve, though single readings can be large; an effect the other way counts as inactive or inconclusive.
# How the values were obtained:
# [1] = qHTS assay to identify small molecule antagonists of the thyroid receptor (TR) signaling pathway - cell viability counter screen (AID 743064); note: nearly all actives have a fitted effect of over 50% in size; note: potency is the fitted concentration of half-maximal effect
# Method in brief: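 Rat GH3 pituitary tumor cells stably expressing two TR response elements driving luciferase were plated, rested 4 h, then dosed with library compounds and T3 (1 nM final). After 23.5 h at 37 °C, CellTiter-Fluor was added for 30 min and fluorescence recorded.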
# [2] = qHTS assay to identify small molecule antagonists of the thyroid receptor (TR) signaling pathway (AID 743065); note: nearly all actives have a fitted effect of over 55% in size; note: potency is the fitted concentration of half-maximal effect
# Method in brief: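 Antagonism measured as loss of luciferase signal in GH3 cells stably carrying a TRE-luciferase reporter, co-treated with compound and T3 (1 nM final) for 23.5 h at 37 C. Viability was read in the same well by CellTiter-Fluor.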
# [3] = test system: thyroid hormone receptor (rat, GH3 cells); test: qHTS assay to identify small molecule agonists of the thyroid receptor (TR) signaling pathway (AID 743066; calls by dose curve)
# [4] = molecular target: Estrogen receptor (Homo sapiens) (UniProt P03372); test: qHTS assay to identify small molecule antagonists of the estrogen receptor alpha (ER-alpha) signaling pathway (AID 743069; active = well fitted curve in the direction sought with a large enough effect in the signal ratio in the repeat runs, not every such curve was filed as active; inconclusive = weak or mixed curves, or effect the other way; inactive = no such curve, though single readings can be large or run the other way; the % refers to the signal ratio)
# Method in brief: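 ER-alpha-UAS-bla GripTite HEK293 line; 2% charcoal-stripped FBS overnight; plated, 4 hr 37C/5% CO2; cpd in DMSO + 17beta-estradiol, 18 hr 37C; LiveBLAzer B/G FRET substrate 2 hr RT; fluorescence intensity.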
# [5] = qHTS assay to identify small molecule antagonists of the estrogen receptor alpha (ER-alpha) signaling pathway - cell viability counter screen (AID 743074; calls by dose curve;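 note: HEK293 cells carrying ER-alpha-UAS-bla reporter stimulated with 17beta-estradiol; nearly all actives have a fitted effect of over 45% in size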)
# [6] = molecular target: Estrogen receptor (Homo sapiens) (UniProt P03372); test: qHTS assay to identify small molecule agonists of the estrogen receptor alpha (ER-alpha) signaling pathway (AID 743075; calls by dose curve;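 note: HEK293 GripTite cells with ER-alpha and UAS-driven beta-lactamase reporter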; note: potency is the fitted concentration of half-maximal effect)
# [7] = molecular target: Estrogen receptor (Homo sapiens) (UniProt P03372); test: qHTS assay to identify small molecule agonists of the estrogen receptor alpha (ER-alpha) signaling pathway using the BG1 cell line (AID 743079); conditions: BG1Luc4E2 cells, ERE-luciferase agonist, 22 h; activation: at 70.3 µM (top of the series); note: nearly all actives have a fitted effect of over 20% in size; note: potency is the fitted concentration of half-maximal effect
# [8] = qHTS assay to identify small molecule antagonists of the estrogen receptor alpha (ER-alpha) signaling pathway using the BG1 cell line (AID 743080; calls by dose curve;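 note: BG1 cells stimulated with 17beta-estradiol alongside compound; nearly all actives have a fitted effect of over 25% in size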)
# Method in brief: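 Endogenous full-length ER-alpha in BG1-Luc-4E2 cells drives a stably integrated 4×ERE luciferase gene; compounds were tested against 17beta-estradiol over 21.5 h, with luminescence and multiplexed viability fluorescence recorded.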
# [9] = qHTS assay to identify small molecule antagonists of the estrogen receptor alpha (ER-alpha) signaling pathway using the BG1 cell line - cell viability counter screen (AID 743081);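 note: compound given together with 17beta-estradiol as the ER stimulus; nearly all actives have a fitted effect of over 45% in size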
# Aromatase (Homo sapiens) = Aromatase (Homo sapiens) (UniProt P11511); test: qHTS assay to identify aromatase inhibitors (AID 743083); note: nearly all actives have a fitted effect of over 55% in size
# [10] = qHTS assay to identify aromatase inhibitors - cell viability counter screen (AID 743084);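 note: cells stimulated with testosterone during compound exposure; nearly all actives have a fitted effect of over 55% in size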
# [11] = molecular target: Aryl hydrocarbon receptor (Homo sapiens) (UniProt P35869); test: qHTS assay to identify small molecule that activate the aryl hydrocarbon receptor (AhR) signaling pathway (AID 743085);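 note: HG2L7.5c1 human HepG2 liver cells with stably integrated DRE-driven firefly reporter; nearly all actives have a fitted effect of over 15% in size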
# Method in brief: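 Compounds were tested in HepG2 hepatocellular carcinoma cells harbouring a stably integrated luciferase gene under control of 20 DREs. Increased reporter signal after 24 h treatment at 37C was taken as AhR activation.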
# [12] = molecular target: Peroxisome proliferator-activated receptor gamma (Homo sapiens) (UniProt P37231); test: qHTS assay to identify small molecule agonists of the peroxisome proliferator-activated receptor gamma (PPARg) signaling pathway (AID 743094; active = well fitted activation curve with a large enough effect in the signal ratio in the repeat runs, not every such curve was filed as active; inconclusive = weak or mixed curves, or effect the other way; inactive = no such curve, though single readings can be large or run the other way; the % refers to the signal ratio; note: potency is the fitted concentration of half-maximal effect)
# Method in brief: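 Quantitative HTS agonist mode: stable HEK293H line with UAS-beta-lactamase reporter under PPARg control, 17 h compound exposure at 37C, fluorescence after 1 h FRET substrate loading at room temperature.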
# [13] = molecular target: Peroxisome proliferator-activated receptor gamma (Homo sapiens) (UniProt P37231); test: qHTS assay to identify small molecule antagonists of the peroxisome proliferator-activated receptor gamma (PPARg) signaling pathway (AID 743191; calls by dose curve; note: nearly all actives have a fitted effect of over 30% in size)
# Method in brief: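 Beta-lactamase reporter under UAS control in HEK293H PPARg-bla cells; compound treatment 17 h at 37C. Read-out: fluorescence intensity after 1 h room-temperature incubation with LiveBLAzer B/G FRET substrate.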
# [14] = qHTS assay to identify small molecule antagonists of the peroxisome proliferator-activated receptor gamma (PPARg) signaling pathway - cell viability counter screen (AID 743194); note: nearly all actives have a fitted effect of over 55% in size
# Method in brief: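 Viability was measured as CellTiter-Glo luminescence in GeneBLAzer PPARg UAS-bla HEK293H cells. These cells had been exposed 17 h at 37 C to compounds together with rosiglitazone at 50 nM final, with the beta-lactamase readout taken in the same wells.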
# [15] = qHTS assay for small molecule agonists of the antioxidant response element (ARE) signaling pathway (AID 743202; active = well fitted activation curve with a large enough effect in the signal ratio in the repeat runs, not every such curve was filed as active; inconclusive = weak or mixed curves, or effect the other way; inactive = no such curve, though single readings can be large or run the other way; the % refers to the signal ratio; note: potency is the fitted concentration of half-maximal effect)
# Method in brief: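 Quantitative high-throughput format in HepG2 cells bearing an integrated ARE-beta-lactamase reporter. Compound exposure lasted 16 h at 37 C, and fluorescence was read 2 h after adding LiveBLAzer B/G substrate at room temperature.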
# [16] = qHTS assay for small molecule agonists of the antioxidant response element (ARE) signaling pathway - cell viability counter screen (AID 743203; calls by dose curve; note: nearly all actives have a fitted effect of over 55% in size)
# Method in brief: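 Seeded at 2,000 cells/well, ARE-bla HepG2 cells were incubated 5 hrs before compound addition. After 16 hrs of treatment at 37C with 5% CO2, CellTiter-Glo reagent was added and luminescence read 30 min later.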
# [17] = qHTS assay for small molecule activators of the heat shock response signaling pathway - cell viability counter screen (AID 743209); note: nearly all actives have a fitted effect of over 50% in size
# Method in brief: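 First, HSE-bla HeLa cells were seeded at 1500 cells/well and kept overnight at 37 C. Next, compounds were pinned in and incubated 5 h. After the FRET substrate step, CellTiter-Glo was added and luminescence read 30 min later.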
# [18] = qHTS assay to identify small molecule that activate the aryl hydrocarbon receptor (AhR) signaling pathway - cell viability counter screen (AID 743086);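 note: HepG2 liver cells carrying the AhR DRE luciferase reporter; nearly all actives have a fitted effect of over 45% in size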
# Method in brief: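 Cytotoxicity counter screen: CellTiter-Fluor signal (30 min, 37 C) in 4000 HepG2 cells/well carrying the DRE-luciferase reporter, following 24 h compound exposure at 37 C.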
# [19] = qHTS assay for small molecule activators of the heat shock response signaling pathway (AID 743210; active = well fitted activation curve with a large enough effect in the signal ratio in the repeat runs, with a control signal flat, not every such curve was filed as active; inconclusive = weak or mixed curves; the % refers to the signal ratio;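 note: HeLa cells with beta-lactamase reporter driven by heat shock elements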)
# Method in brief: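 HeLa HSE-bla cells, overnight plating; cpd in DMSO 5 h, 37 C; LiveBLAzer B/G FRET substrate 2.5 h RT; fluorescence intensity read.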
# Aryl hydrocarbon receptor (Homo sapiens), sequence (P35869 whole entry, looked up): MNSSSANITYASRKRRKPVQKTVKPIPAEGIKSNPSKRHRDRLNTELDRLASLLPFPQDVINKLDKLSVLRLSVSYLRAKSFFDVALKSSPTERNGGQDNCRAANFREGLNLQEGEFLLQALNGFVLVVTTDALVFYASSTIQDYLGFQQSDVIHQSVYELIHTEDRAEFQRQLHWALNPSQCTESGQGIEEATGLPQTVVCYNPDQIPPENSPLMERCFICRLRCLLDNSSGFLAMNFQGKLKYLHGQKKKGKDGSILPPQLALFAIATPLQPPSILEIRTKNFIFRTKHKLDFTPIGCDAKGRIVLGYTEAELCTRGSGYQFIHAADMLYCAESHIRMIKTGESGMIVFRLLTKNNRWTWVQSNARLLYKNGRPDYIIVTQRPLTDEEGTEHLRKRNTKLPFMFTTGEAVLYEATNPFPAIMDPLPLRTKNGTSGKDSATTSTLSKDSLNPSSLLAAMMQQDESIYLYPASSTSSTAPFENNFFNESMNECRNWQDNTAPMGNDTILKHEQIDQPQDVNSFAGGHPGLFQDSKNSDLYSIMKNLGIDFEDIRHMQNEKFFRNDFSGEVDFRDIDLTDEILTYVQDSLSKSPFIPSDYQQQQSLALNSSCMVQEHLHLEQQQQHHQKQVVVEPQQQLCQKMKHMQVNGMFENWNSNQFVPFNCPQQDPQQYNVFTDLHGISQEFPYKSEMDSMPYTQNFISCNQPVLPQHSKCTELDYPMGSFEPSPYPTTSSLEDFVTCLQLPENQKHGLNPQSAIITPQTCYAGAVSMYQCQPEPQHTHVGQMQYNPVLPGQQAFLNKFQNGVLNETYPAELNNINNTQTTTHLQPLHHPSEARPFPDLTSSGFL
# Peroxisome proliferator-activated receptor gamma (Homo sapiens), sequence (P37231 whole entry, looked up): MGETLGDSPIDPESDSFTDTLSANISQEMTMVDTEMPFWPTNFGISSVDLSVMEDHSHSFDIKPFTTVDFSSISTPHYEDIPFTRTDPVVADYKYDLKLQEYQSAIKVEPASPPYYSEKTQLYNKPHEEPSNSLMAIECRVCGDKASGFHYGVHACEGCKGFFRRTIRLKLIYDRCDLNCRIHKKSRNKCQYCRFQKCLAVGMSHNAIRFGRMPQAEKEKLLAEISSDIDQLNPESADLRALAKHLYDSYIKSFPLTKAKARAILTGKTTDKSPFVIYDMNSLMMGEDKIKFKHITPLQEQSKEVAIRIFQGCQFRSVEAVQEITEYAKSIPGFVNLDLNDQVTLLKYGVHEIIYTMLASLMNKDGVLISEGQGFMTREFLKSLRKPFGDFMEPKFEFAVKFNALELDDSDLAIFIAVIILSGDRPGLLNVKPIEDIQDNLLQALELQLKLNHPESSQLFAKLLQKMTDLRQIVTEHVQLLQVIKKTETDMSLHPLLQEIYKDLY
# Aromatase (Homo sapiens), sequence (P11511 whole entry, looked up): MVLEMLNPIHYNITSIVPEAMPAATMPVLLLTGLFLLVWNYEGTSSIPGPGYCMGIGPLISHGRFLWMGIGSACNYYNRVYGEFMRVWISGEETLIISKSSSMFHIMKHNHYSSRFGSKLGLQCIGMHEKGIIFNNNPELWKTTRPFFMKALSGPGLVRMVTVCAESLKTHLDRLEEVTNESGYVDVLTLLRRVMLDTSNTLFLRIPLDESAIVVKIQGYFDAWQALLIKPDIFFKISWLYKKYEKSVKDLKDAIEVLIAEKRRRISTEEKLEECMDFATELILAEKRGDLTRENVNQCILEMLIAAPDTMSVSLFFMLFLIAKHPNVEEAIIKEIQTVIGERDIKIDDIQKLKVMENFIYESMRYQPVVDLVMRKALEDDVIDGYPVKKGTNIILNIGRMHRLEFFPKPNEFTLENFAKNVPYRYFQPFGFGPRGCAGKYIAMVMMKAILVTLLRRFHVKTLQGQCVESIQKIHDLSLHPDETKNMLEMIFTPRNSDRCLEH
# Estrogen receptor (Homo sapiens), sequence (P03372 whole entry, looked up): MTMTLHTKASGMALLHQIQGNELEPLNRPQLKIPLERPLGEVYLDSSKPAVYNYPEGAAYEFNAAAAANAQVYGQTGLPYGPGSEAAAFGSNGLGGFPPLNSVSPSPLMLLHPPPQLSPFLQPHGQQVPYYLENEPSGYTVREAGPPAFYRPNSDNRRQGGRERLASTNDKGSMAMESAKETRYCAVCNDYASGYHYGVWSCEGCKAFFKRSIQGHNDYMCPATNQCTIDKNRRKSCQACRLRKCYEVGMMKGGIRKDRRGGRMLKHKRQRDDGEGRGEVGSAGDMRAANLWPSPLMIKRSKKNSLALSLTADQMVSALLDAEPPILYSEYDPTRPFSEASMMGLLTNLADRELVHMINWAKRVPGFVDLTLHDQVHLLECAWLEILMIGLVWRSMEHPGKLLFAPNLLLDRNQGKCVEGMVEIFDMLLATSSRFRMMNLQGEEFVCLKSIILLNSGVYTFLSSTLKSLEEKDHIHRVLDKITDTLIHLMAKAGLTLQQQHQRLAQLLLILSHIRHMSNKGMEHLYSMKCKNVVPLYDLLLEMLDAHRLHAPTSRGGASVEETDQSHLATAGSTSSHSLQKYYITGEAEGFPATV
Structure (SMILES),Potency [1],Potency [2],outcome [3],Potency [4],Potency [5],Potency [6],Potency [7],Potency [8],Potency [9],Potency (Aromatase (Homo sapiens)),Potency [10],Potency [11],Potency [12],Potency [13],Potency [14],Potency [15],Potency [16],Potency [17],Potency [18],Potency [19]
CCN(CC)CCNC(=O)COc1ccc(OC)cc1,inactive,inactive,inactive,inactive,inactive,inactive,23.7 µM (active),inactive,inactive,inactive,inactive,inactive,inactive,inactive,inactive,inactive,inactive,inactive,,
O=c1[nH]ncc2ccccc12,inactive,inactive,inactive,inactive,inactive,inactive,inactive,inactive,inactive,inactive,inactive,inactive,inactive,inactive,inactive,inactive,inactive,inactive,,
CCOC(C)=O,inactive,inactive,inactive,inactive,inactive,inactive,inactive,inactive,inactive,inactive,inactive,,inactive,inactive,inactive,inactive,inactive,inactive,inactive,
O=C(/C=C/c1ccc(O)c(O)c1)O[C@@H]1C[C@@](OC(=O)/C=C/c2ccc(O)c(O)c2)(C(=O)O)C[C@@H](O)[C@@H]1O,inactive,inactive,inactive,inactive,inactive,inactive,inactive,inactive,inactive,inactive,inactive,inactive,inactive,inactive,inactive,,,inactive,inactive,
CC(C)=CCC/C(C)=C/CC/C(C)=C/CCC(=O)OC/C=C(\C)CCC=C(C)C,inactive,inactive,inactive,inactive,inactive,inactive,inactive,inactive,inactive,inactive,inactive,inactive,inactive,inactive,inactive,inactive,inactive,inactive,inactive,inactive
C=CC(=O)[O-].C=CC(=O)[O-].[Zn+2],inactive,inactive,inactive,inactive,inactive,inactive,inactive,inactive,inactive,inactive,inactive,inactive,inactive,,inactive,,inactive,inactive,inactive,
Cc1cscn1,inactive,inactive,inactive,inactive,inactive,inactive,inactive,inactive,inactive,inactive,inactive,inactive,inactive,,inactive,inactive,inactive,inactive,inactive,inactive
OCCOCC#CCOCCO,inactive,inactive,inactive,inactive,inactive,inactive,inactive,inactive,inactive,inactive,inactive,inactive,inactive,inactive,inactive,inactive,inactive,inactive,inactive,
Cc1cc2c(OCC(CNC(C)(C)C)OC(=O)c3ccccc3)cccc2[nH]1 (stereo unspecified),11.9 µM (active),26.6 µM (active),inactive,inactive,inactive,inactive,inactive,inactive,inactive,inactive,inactive,inactive,inactive,inactive,inactive,inactive,inactive,inactive,,
COc1cc(C(=O)NCCCCCC(=O)O)cc(OC)c1OC,inactive,inactive,inactive,inactive,inactive,inactive,inactive,inactive,inactive,inactive,inactive,inactive,inactive,inactive,inactive,inactive,inactive,inactive,inactive,inactive
Cc1cc(C)cc(N)c1,inactive,inactive,inactive,inactive,inactive,inactive,inactive,inactive,inactive,inactive,inactive,inactive,,inactive,inactive,inactive,inactive,inactive,inactive,inactive
CN1C(=O)OC(C)(C)C1=O,inactive,inactive,inactive,inactive,inactive,inactive,inactive,inactive,inactive,inactive,inactive,inactive,inactive,,inactive,inactive,inactive,inactive,inactive,inactive
COc1ncnc(NS(=O)(=O)c2ccc(N)cc2)c1OC,inactive,inactive,inactive,inactive,inactive,inactive,inactive,inactive,inactive,inactive,inactive,inactive,inactive,,inactive,,inactive,inactive,inactive,inactive
C=C1CCC2CC1C2(C)C (stereo unspecified),inactive,inactive,inactive,inactive,inactive,inactive,inactive,inactive,inactive,inactive,inactive,,inactive,,inactive,inactive,inactive,inactive,inactive,inactive
CCOc1ccccc1O[C@H](c1ccccc1)[C@H]1CNCCO1,16.8 µM (active),26.6 µM (active),inactive,inactive,inactive,inactive,inactive,inactive,inactive,inactive,inactive,inactive,inactive,,inactive,,inactive,inactive,,inactive
CCC=CC#N,inactive,inactive,inactive,inactive,inactive,inactive,inactive,inactive,inactive,inactive,inactive,,inactive,,inactive,inactive,inactive,inactive,inactive,
CCC(=O)C1CC(C(C)C)CC=C1C (stereo unspecified),inactive,inactive,inactive,inactive,inactive,inactive,inactive,inactive,inactive,inactive,inactive,inactive,inactive,inactive,inactive,inactive,inactive,inactive,,inactive
O=Cc1c2ccccc2c(Cl)c2ccccc12,inactive,inactive,inactive,inactive,inactive,13.5 µM [inconclusive] (active),inactive,inactive,inactive,inactive,inactive,inactive,9.53 µM (active),,inactive,29.9 µM (active),inactive,inactive,inactive,
Brc1cc2ccccc2c2ccccc12,inactive,inactive,inactive,inactive,inactive,inactive,inactive,inactive,inactive,inactive,inactive,inactive,inactive,inactive,inactive,inactive,inactive,inactive,inactive,inactive
COC(=O)CCS,inactive,inactive,inactive,inactive,inactive,inactive,inactive,inactive,inactive,inactive,inactive,inactive,,inactive,inactive,inactive,inactive,inactive,inactive,inactive
O[C@@H]1CO[C@H]2[C@@H]1OC[C@@H]2O,inactive,inactive,inactive,inactive,inactive,inactive,inactive,inactive,inactive,inactive,inactive,inactive,inactive,inactive,inactive,inactive,inactive,inactive,inactive,inactive
C[C@@H](O)[C@H]1C(=O)N2C(C(=O)O)=C([C@H]3CCCO3)S[C@H]12,inactive,inactive,inactive,inactive,inactive,inactive,inactive,inactive,inactive,inactive,inactive,,inactive,inactive,inactive,,inactive,inactive,inactive,
CCC(C)(C)OC,inactive,inactive,inactive,inactive,inactive,54.7 µM [activator] (active),68.2 µM (active),inactive,inactive,inactive,inactive,inactive,inactive,inactive,inactive,inactive,inactive,inactive,inactive,inactive
O=C(O)CCC(=O)C(=O)O,inactive,inactive,inactive,inactive,inactive,inactive,inactive,inactive,inactive,inactive,inactive,inactive,inactive,,inactive,inactive,inactive,inactive,inactive,inactive
O=C(OC(=O)c1ccccc1)c1ccccc1,inactive,inactive,inactive,inactive,inactive,inactive,inactive,inactive,inactive,inactive,inactive,inactive,inactive,inactive,inactive,inactive,inactive,inactive,inactive,inactive
C=C1c2cccc(O)c2C(O)=C2C(=O)[C@]3(O)C(O)=C(C(N)=O)C(=O)[C@@H](N(C)C)[C@@H]3[C@@H](O)[C@H]12,inactive,inactive,inactive,inactive,inactive,inactive,inactive,inactive,inactive,inactive,inactive,inactive,inactive,,inactive,inactive,inactive,inactive,,inactive
NCCNCCO,inactive,inactive,inactive,inactive,inactive,inactive,inactive,inactive,inactive,inactive,inactive,inactive,inactive,inactive,inactive,inactive,inactive,inactive,,
CO[C@]1(NC(=O)CSC(F)F)C(=O)N2C(C(=O)O)=C(CSc3nnnn3CCO)CO[C@H]21,inactive,inactive,inactive,inactive,inactive,inactive,inactive,inactive,inactive,inactive,inactive,inactive,inactive,inactive,inactive,inactive,inactive,inactive,,inactive
Nc1ncnc2c1ncn2[C@H]1CC[C@@H](CO)O1,inactive,inactive,inactive,inactive,inactive,inactive,inactive,inactive,inactive,inactive,inactive,inactive,inactive,,inactive,inactive,inactive,inactive,inactive,
CC(O)c1ccccc1 (stereo unspecified),inactive,inactive,inactive,inactive,inactive,inactive,inactive,inactive,inactive,inactive,inactive,inactive,inactive,inactive,inactive,inactive,inactive,inactive,,inactive
